Screens deposited in PubChem BioAssay by National Center for Advancing Translational Sciences (NCATS).
KB-3-1 tox – KB-3-1 parental cell cytotoxicity; KB-3-1 viability, CellTiter-Glo ATP luminescence, 72 h; 1.4% of 400,000 active; Potency, µM (highest dose often 46.1 µM), actives largely listed as cytotoxic; note: nearly all actives have a fitted effect of over 60% in size
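Here the drug-naive KB-3-1 line serves as comparator for MDR sub-line selectivity; cells received compound titrations, 72 h at 37 °C, then CellTiter-Glo readout.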
HT1080-NT tox – kills 2HG-producing HT-1080-NT fibrosarcoma cells; AID 686970; Potency, µM (top dose mostly 46.1 µM), actives largely listed as cytotoxic; 1.6% of 360,000 active; HT-1080-NT fibrosarcoma viability, CellTiter-Glo ATP luminescence, 48 h;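 note: NT is the 2HG producing partner of a matched IDH1 knockdown line; nearly all actives have a fitted effect of over 55% in size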
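Luminescent CellTiter-Glo readout after 48 hours of compound exposure at 37 degrees C defined viability of HT-1080-NT cells. Activity was normalized to DMSO wells and cell-free media wells; concentration-response curves were fitted and assigned curve classes.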
HT1080 IDH1KD tx – kills HT-1080 cells with IDH1 knockdown. HT-1080 IDH1 knockdown viability, ATP luminescence, 48 h. AID 686971. 2% of 360,000 active. Potency, µM (titrated, usually from 46.1 µM), most hits filed as cytotoxic
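IDH1KD HT-1080 cells, 750/well, RPMI + 5% FBS; compound pinned after 2 h settling; 48 h, 37 °C; CellTiter-Glo luminescence; % activity normalised to DMSO and no-cell wells; curves fitted, classed by r2 and efficacy.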
DT40 TDP1 CPT – growth inhibition of DT40 Tdp1-/-;hTDP1 cells with camptothecin (screen for TDP1 inhibitors) | Potency, µM (titrated, usually from 46.2 µM), hits mostly inhibitors | AID 686979 | 12% of 420,000 active | chicken DT40 Tdp1-/-;hTDP1 cells + 20 nM CPT, ATP luminescence, 48 h; note: nearly all actives have a fitted effect of over 55% in size
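Cell growth measured by CellTiter-Glo luminescence after a minimum 48 h, 37 C compound exposure with 20 nM CPT in Tdp1-knockout DT40 cells stably expressing hTDP1, seeded 400/well; qHTS titration format.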
KB-V1 MDR tox – KB-V1 MDR subline cytotoxicity. KB-V1 MDR cells viability, CellTiter-Glo, 72 h. Potency, µM (titrated, usually from 46.1 µM), actives largely listed as cytotoxic. 3.4% of 400,000 active. AID 1347076; note: nearly all actives have a fitted effect of over 60% in size
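Following 72 h at 37 degrees C with compound, KB-V1 cell viability was read by CellTiter-Glo luminescence, medium being phenol-red-free DMEM plus 10% FBS; concentration-response parameters came from normalized, curve-fitted qHTS data.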
DT40 TDP1 no CPT – qHTS for Inhibitors of human tyrosyl-DNA phosphodiesterase 1 (TDP1): qHTS in cells in absence of CPT. DT40 Tdp1-/- hTDP1 cells, no CPT, ATP luminescence, 48 h. Potency, µM (titrated, usually from 46.2 µM), most hits filed as inhibitors. AID 686978, 2013. 15% of 420,000 active; note: nearly all actives have a fitted effect of over 55% in size
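A cellular qHTS used chicken DT40 cells lacking endogenous Tdp1 but carrying stably transfected human TDP1. Compounds were applied without camptothecin, and cell growth kinetics were judged by ATP-dependent luminescence after ≥48 hr.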
A number is an active result; . = inactive; ? = inconclusive; / = no result shown. This is a sample that favours compounds with a hit; in the whole collection about 19% have one here. Calls come from the whole dose curve; as a rule, active = well fitted curve in the direction sought with a large enough effect; inconclusive = small, poorly fitted or top-dose-only effect, or another doubt; inactive = no such curve, though single readings can be large; an effect the other way counts as inactive or inconclusive.

SMILES	KB-3-1 tox	HT1080-NT tox	HT1080 IDH1KD tx	DT40 TDP1 CPT	KB-V1 MDR tox	DT40 TDP1 no CPT
COc1ccc(NC(=O)Cn2c(=O)n(-c3cccc(C)c3)c(=O)c3c2c2cc(C)ccc2n3C)cc1Cl	.	/	/	?	.	.
CS(=O)(=O)N1N=C(c2cccs2)CC1c1ccccc1O (configuration not stated)	.	.	.	.	.	.
Cc1c(C(=O)NCc2cccc([N+](=O)[O-])c2)sc(=O)n1Cc1ccc(F)cc1	.	.	.	16µM	?	?
CC(C)CN(CC(C)C)S(=O)(=O)c1ccc(C(=O)Nc2sc3c(c2C(N)=O)CCN(C(C)C)C3)cc1	.	/	/	8.2µM	?	9.2µM
Cc1ccc(C)c(OCC(O)CN2CCC(CN3C(=O)c4cccc5cccc(c45)C3=O)CC2)c1 (configuration not stated)	18µM	.	.	5.2µM	2.6µM	5.8µM
O=C(O)CCSc1nc2ccccc2c(=O)[nH]1	.	.	.	.	.	.
NC(=O)c1cccc(-c2ccnc3c2CC(C(=O)Nc2cccc(C(F)(F)F)c2)O3)c1 (configuration not stated)	?	?	?	18.4µM	23.1µM	18.4µM
COc1ccc(C2=CC(=O)CC(c3ccc(F)cc3)C2)cn1 (configuration not stated)	.	.	.	15µM	.	?
CC(c1ccon1)N(C)Cc1cn(C)nc1-c1ccc2c(c1)OCCO2 (configuration not stated)	.	.	.	.	.	.
CCOc1cc(CNCCc2ccc(S(N)(=O)=O)cc2)cc(Cl)c1OCc1ccccc1	.	14µM	18µM	13µM	?	?
CCOc1cc(CO)cc(Br)c1OCC(=O)O	.	.	.	.	.	.
COc1cc(CN2CC(=O)N(c3ccc(C)cc3)C2=S)cc(OC)c1OC	?	.	.	?	10.3µM	25.9µM
CCCCc1cc(=O)oc2cc(C)c(CN3CCCC3)c(O)c12	.	?	.	.	18µM	?
CC1CCN(C(=O)c2ccc(NS(=O)(=O)c3ccc4[nH]c(=O)[nH]c4c3)cc2)CC1	.	.	.	.	.	.
COCCn1c(SCC(=O)c2ccc(Cl)cc2)nnc1C(C)C	.	?	?	?	.	21µM
COc1ccc(CCNC(=O)c2oc(=O)c3ccccc3c2-c2ccccc2)cc1OC	.	/	/	?	.	?
C[C@H](CO)N1C[C@H](C)[C@H](CN(C)Cc2ccccc2)Oc2ccc(NC(=O)Nc3ccc(F)cc3)cc2C1=O	?	?	?	?	.	?
CCCCc1nc2sc3c(SCC(=O)NCc4ccco4)ncnc3c2c2c1CCC2	.	.	.	12.6µM	?	11.2µM
COc1ccc(CCNC(=S)Nc2cccc(C)c2)cc1	.	.	.	?	.	16µM
CN(C)CCCNC(=O)C[C@H]1C[C@H](C(=O)N2CCCCC2)[C@@]2(C)c3[nH]c4ccc(Cl)cc4c3CCN2C1=O	.	.	.	?	.	?
Cc1onc(-c2c(F)cccc2Cl)c1C(=O)Nc1cc(S(=O)(=O)N2CCCCC2)ccc1O	?	?	.	16.4µM	23.1µM	16.4µM
COc1ccc(CC(=O)Nc2cc3oc4ccccc4c3cc2OC)cc1	.	.	.	?	.	?
Cc1ccc(Nc2c([N+](=O)[O-])cc(C(=O)N3CC(=O)Nc4ccccc43)cc2[N+](=O)[O-])c(C)c1	?	.	.	15µM	.	?
CC1(C(=O)NCC2CC2)Cc2c(-c3ccc4c(c3)OCO4)ccnc2O1 (configuration not stated)	14.6µM	?	?	4.61µM	?	5.17µM
O=C(Nc1ccccc1)C1CCCN(C(=O)c2ccc(Cl)cc2)C1 (configuration not stated)	.	.	.	?	?	?
CCCCC(=O)Nc1ccc2c(c1)nc(CN1CCN(C(=O)OCC)CC1)n2C	.	.	.	?	.	.
CCc1nc2ccc(C(=O)NCCOc3ccc(OC)cc3)cn2c1N(C)C(=O)C1CCCCC1	.	.	.	?	.	21µM
